Screens from PubChem.
S16 F2sN tox = S16 Schwann cell cytotoxicity; 0.48% of 43,000 active; Potency, µM (top dose mostly 57.5 µM), for inactives: top-dose activity change, negative = cytotoxicity, hits mostly cytotoxic; S16 Pmp22-F2sN Schwann cells viability, CellTiter-Glo, 24 h; AID 1508642; note: potency is the fitted concentration of half-maximal effect; % is set by controls: 0 for no effect and ±100 for the full control effect; nearly all actives have a fitted effect of over 65% in size
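Rat S16 Schwann reporter line, 24 h treatment with library compounds delivered at 23 nL per well. Cell viability by CellTiter-Glo luminescence.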
HTT-AS act = activates huntingtin-antisense promoter activity; 0.24% of 48,000 active; HEK293 HTT-AS promoter firefly luciferase reporter, 24 h; response scale: percent change from vehicle, -100% = no light; Potency, µM (highest dose often 57.5 µM), without a hit: top-dose activity change, positive = activation, most hits filed as activators; note: potency is the fitted concentration of half-maximal effect; nearly all actives have a fitted effect of over 55% in size
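Quantitative HTS used concentration series of up to 57.5 uM final on HEK293 luciferase reporter cells, 24 h at 37 degrees C. Readout was Dual-Glo firefly luminescence.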
HTT prom inh = HTT promoter inhibition | Potency, µM (titrated, usually from 57.5 µM), inactives show at the top dose activity change, negative = inhibition, usual class: inhibitors | HEK293 HTT promoter firefly luciferase reporter, 24 h | 0.93% of 48,000 active; note: potency is the fitted concentration of half-maximal effect; nearly all actives have a fitted effect of over 50% in size
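HEK293 Fluc reporter, 2,500 cells/well, 24 h pre-culture; cpds up to 57.5 uM final, 24 h 37 degrees C; Dual-Glo, 10 min RT; normalized vehicle = 0%, zero RLU = -100%.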
OvCa metastasis = inhibitors of ovarian cancer cell adhesion and invasion in omental model | SKOV3ip1-GFP adhesion/invasion on 3D omental model, fluorescence | Potency, µM (series often up to 45.8 µM), for the others: top-dose activity change, negative = inhibition, most hits filed as inhibitors | 0.1% of 46,000 active;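 note: potency is the fitted concentration of half-maximal effect; plate controls were DMSO wells for no effect and tomatine positive control wells for full effect; nearly all actives have a fitted effect of over 65% in size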
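Adhesion/invasion was scored as fixed GFP-labeled SKOV3ip1 cell counts (488/509 nm), normalized to DMSO and tomatine controls. Cancer cells in serum-free medium, with four compound doses (0.36-46 umol/L), sat 2 hr at RT then 16 hr at 37 C on a 48 hr fibroblast/mesothelial/ECM culture.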
mTORC1 inh = reduces mTORC1 signaling in Tsc2 and p53 null MEF cells; Tsc2-/- p53-/- MEF, phospho-rpS6 immunofluorescence/PI, 24 h; Potency, µM (series often up to 38.3 µM), inactives show top-dose activity change, negative = inhibition, usual class: inhibitors; 0.78% of 44,000 active; AID 493208;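 note: potency is the fitted concentration of half-maximal effect; plate controls were DMSO for no effect and rapamycin for full effect; nearly all actives have a fitted effect of over 50% in size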
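Tsc2-/-, p53-/- mouse embryonic fibroblasts (empty-vector line) exposed to compound 24 hrs at 37 C, fixed, immunostained for phospho-rpS6 and counterstained with propidium iodide. Acumen laser scanning gives % positive cells from Alexa 488/PI ratio, thresholded using 7.5 nM rapamycin; PI count gives viability.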
PMP22 txn = modulates PMP22 transcription in S16 Schwann cells | S16 Pmp22-F2sN Schwann cells, FLuc/NLuc coincidence luminescence, 24 h | Potency, µM (titrated, usually from 57.5 µM), without a hit: at the highest dose activity change, negative = inhibition, most hits filed as inhibitors | 2% of 43,000 active; active = clear falling dose curves in both reporters; inconclusive = both reporters move, but less clearly or upward; inactive = either reporter flat; the % is the NLuc reporter signal; note: potency is the fitted concentration of half-maximal effect; % is set by controls: 0 for no effect and ±100 for the full control effect
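Rat S16 Pmp22-F2sN cells, 500-1,000/well in phenol red-free DMEM + 10% FBS, compound-treated 24 h (37C, 5% CO2). Luminescence: FLuc read, Stop&Glo added, NLuc read.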
NLuc saturating = inhibits NanoLuc at saturating substrate, PMP22 counter-screen; Secreted NLuc enzyme (filtered S16 cell medium), Nano-Glo luminescence; Potency, µM (series often up to 57.5 µM), for inactives: at the highest dose activity change, negative = inhibition, usual class: inhibitors; 4% of 690 active; shares compounds with PMP22 txn; note: potency is the fitted concentration of half-maximal effect; % is set by controls: 0 for no effect and ±100 for the full control effect
NLuc Km counter = inhibits NanoLuc under Km conditions, PMP22 counter-screen; secreted NLuc enzyme, coelenterazine luminescence, Km conditions; 5% of 690 active; shares compounds with PMP22 txn; Potency, µM (highest dose often 57.5 µM), for inactives: top-dose activity change, negative = inhibition, most hits filed as inhibitors; note: potency is the fitted concentration of half-maximal effect; % is set by controls: 0 for no effect and ±100 for the full control effect
FLuc counter = firefly luciferase enzyme inhibition artifact for PMP22 screen; purified P. pyralis FLuc, luminescence, 10 min; 690 tested, under 10 active; shares compounds with PMP22 txn; Potency, µM (series often up to 57.5 µM), for the others: at the highest dose activity, negative = inhibition, hits mostly inhibitors; note: % of control where 0% means no effect
Target sequence (P08659 whole entry, looked up): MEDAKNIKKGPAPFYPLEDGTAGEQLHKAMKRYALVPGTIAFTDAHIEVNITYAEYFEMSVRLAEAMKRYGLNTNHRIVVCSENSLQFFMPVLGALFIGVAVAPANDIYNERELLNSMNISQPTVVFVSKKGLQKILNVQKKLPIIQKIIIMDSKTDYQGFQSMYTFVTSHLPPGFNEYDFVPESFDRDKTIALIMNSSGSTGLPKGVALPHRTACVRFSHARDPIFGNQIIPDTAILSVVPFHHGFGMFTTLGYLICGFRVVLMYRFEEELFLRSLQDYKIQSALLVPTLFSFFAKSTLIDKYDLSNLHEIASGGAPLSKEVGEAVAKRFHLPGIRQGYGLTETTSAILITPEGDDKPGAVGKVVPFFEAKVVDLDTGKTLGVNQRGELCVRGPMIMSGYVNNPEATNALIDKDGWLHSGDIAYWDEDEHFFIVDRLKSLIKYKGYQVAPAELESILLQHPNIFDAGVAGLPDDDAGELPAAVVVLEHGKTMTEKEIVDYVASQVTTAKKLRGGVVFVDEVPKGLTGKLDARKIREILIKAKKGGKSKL
S16 viab conf = confirmation of cytotoxicity in S16 Pmp22-F2sN Schwann cells (luciferase reporters placed in the Pmp22 gene). shares compounds with PMP22 txn. S16 Schwann cells viability, CellTiter-Glo ATP luminescence, 24 h. Potency, µM (top dose mostly 57.5 µM), inactives show at the top dose activity change, negative = viability loss, most hits filed as cytotoxic. 7% of 690 active. AID 1508641; note: potency is the fitted concentration of half-maximal effect; % is set by controls: 0 for no effect and ±100 for the full control effect
PMP22 txn cnf = confirmation of modulators of PMP22 gene transcription in S16 cells | shares compounds with PMP22 txn | S16 Schwann cells Pmp22-F2sN, dual luciferase, 24 h | Potency, µM (top dose mostly 57.5 µM), inactives show at the highest dose activity change, negative = inhibition, usual class: inhibitors | 22% of 690 active; active = clear falling dose curves in both reporters; inconclusive = both reporters move, but less clearly or upward; inactive = either reporter flat; the % is the FLuc reporter signal; note: potency is the fitted concentration of half-maximal effect
PMP22 prot conf = rat PMP22 protein level modulation, confirmatory | shares compounds with PMP22 txn | S16 Schwann cells Pmp22-HiBiT, luminescence, 48 h | Potency, µM (top dose mostly 27.9 µM), without a hit: at the top dose activity change, negative = inhibition, actives largely listed as inhibitors | 95 tested, under 10 active
Target sequence (P25094 whole entry, looked up): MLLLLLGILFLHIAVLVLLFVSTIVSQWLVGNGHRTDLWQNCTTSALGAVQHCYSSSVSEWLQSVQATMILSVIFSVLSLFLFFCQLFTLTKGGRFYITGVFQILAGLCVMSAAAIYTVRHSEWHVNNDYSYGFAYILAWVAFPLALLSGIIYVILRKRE
* marks the source's active call; other numbers are inactive results; i = inactive; ? = inconclusive; · = no result shown. A selection: hits, their analogues and other compounds. The true share with any hit is near 3.6%. Unless noted, calls come from the whole dose curve; as a rule, active = well fitted curve in the direction sought with a large enough effect; inconclusive = small, poorly fitted or top-dose-only effect, or another doubt; inactive = no such curve, though single readings can be large; an effect the other way counts as inactive or inconclusive.

SMILES	S16 F2sN tox	HTT-AS act	HTT prom inh	OvCa metastasis	mTORC1 inh	PMP22 txn	others
O=C(NCCSc1c(-c2ccc(F)cc2)[nH]c2ccccc12)c1ccc(S(=O)(=O)N2CCOCC2)cc1	?	-43%	?	?	15µM*	?
CC1=C(O)C(=O)C=C2C1=CC=C1[C@@]2(C)CC[C@@]2(C)[C@@H]3C[C@](C)(C(=O)O)CC[C@]3(C)CC[C@]12C	·	-93%	?	4.2µM*	·	·
Cc1ccccc1-n1c(Cn2cnc3c(N)ncnc32)nc2cccc(C)c2c1=O	·	-30%	?	?	·	·
O=c1c2ccccc2nc(/C=C/c2cccc3ccccc23)n1-c1ccccc1Cl	?	-11%	28µM*	-3%	10%	?
CCCCNC(=O)c1cc(-c2cccnc2)nc2ccc(S(=O)(=O)NCCCC)cc12	25µM*	-12%	-16%	-3%	?	?
C[C@@H]1CC[C@@]2(OC1)O[C@H]1C[C@H]3[C@@H]4CC=C5C[C@@H](O[C@@H]6O[C@H](CO)[C@@H](O[C@@H]7O[C@@H](C)[C@H](O)[C@@H](O)[C@@H]7O)[C@H](O)[C@@H]6O[C@@H]6O[C@@H](C)[C@H](O)[C@@H](O)[C@@H]6O)CC[C@]5(C)[C@@H]4CC[C@]3(C)[C@@H]1[C@H]2C	·	-15%	-6%	?	·	·
COC[C@H]1OC(=O)c2coc3c2[C@@]1(C)C1=C(C3=O)[C@@H]2CC[C@H](O)[C@@]2(C)C[C@@H]1OC(C)=O	·	-39%	?	6%	·	·
C[C@@H]1[C@@H](C(=O)C[C@H]2O[C@@H]3O[C@]4(C)CC[C@@H]5[C@H](C)CC[C@@H]([C@H]2C)[C@@]35OO4)O[C@@H]2O[C@]3(C)CC[C@H]4[C@H](C)CC[C@@H]1[C@@]24OO3	·	-19%	?	3%	·	·
CC1=C2C[C@@H]3[C@@H](CC=C4C[C@@H](O)CC[C@@]43C)[C@@H]2CC[C@]12O[C@H]1C[C@H](C)CN[C@H]1[C@H]2C	·	-6%	9%	20%	·	·
COc1ccc(NC(=O)CCn2cnc3onc(-c4ccc(F)cc4)c3c2=O)cc1OC	?	-54%	?	i	?	11µM*
N#Cc1cc2c(nc1SCC(=O)Nc1ccc(C(F)(F)F)cc1)C1CCN2CC1	?	-43%	14µM*	i	-17%	?
N#C[C@H](O[C@@H]1O[C@H](CO[C@@H]2O[C@H](CO)[C@H](O)[C@H](O)[C@H]2O)[C@H](O)[C@H](O)[C@H]1O)c1ccccc1	·	-30%	?	-18%	·	·
CC(C)(O)C=CC(=O)[C@](C)(O)[C@H]1[C@H](O)C[C@]2(C)[C@@H]3CC=C4[C@@H](C=C(O)C(=O)C4(C)C)[C@]3(C)C(=O)C[C@@]12C	·	-82%	?	1µM*	·	·
Cc1c(Cl)cccc1NC(=O)c1oc2ccc(S(=O)(=O)N3CCC4(CC3)OCCO4)cc2c1C	?	-44%	?	0%	13µM*	14µM*	NLuc saturating=-15%;NLuc Km counter=-3%;FLuc counter=-5%;S16 viab conf=-24%;PMP22 txn cnf=?;PMP22 prot conf=15%
CC(C)[C@]12O[C@@H]1[C@@H]1O[C@]13[C@]1(O[C@H]1C[C@@H]1C4=C(CC[C@@]13C)C(=O)OC4)[C@H]2O	·	?	-38%	-2%	·	·
CCc1ccc(-n2nc(C)c3c2NC(=O)CSC3c2ccc(OC)cc2OC)cc1 (configuration not stated)	?	-37%	22µM*	1%	?	?
N#Cc1cc2c(nc1SCC(=O)Nc1ccc(Cl)c(C(F)(F)F)c1)C1CCN2CC1	?	-63%	16µM*	i	9%	?
Cc1ccccc1-n1c(/C=C/c2ccccc2F)nc2ccccc2c1=O	2%	-38%	?	15%	-10%	?
CCOc1ccc(N(C(C)C(=O)Nc2cc(Cl)ccc2OC)S(C)(=O)=O)cc1 (configuration not stated)	?	-37%	?	?	7.4µM*	?
COC1=CC(C)=C[C@@H](C)[C@@H](O)[C@@H](C)CC(C)=CC=C[C@H](OC)[C@H]([C@@H](C)[C@@H](O)[C@H](C)[C@@]2(O)C[C@@H](O)[C@H](C)[C@@H](C(C)C)O2)OC1=O	·	-28%	?	?	·	·
CCc1ccc(-n2nc(C)c3c2NC(=O)CSC3c2ccccc2C)cc1 (configuration not stated)	?	-37%	?	i	-1%	?
C[C@@H]1CC[C@H]2[C@@H](C)C(=O)O[C@@H]3O[C@@]4(C)CC[C@H]1[C@]32OO4	·	-15%	-16%	-4%	·	·
